Source: PubChem BioAssay (NCI)
Compounds without any hit were thinned out: in the full panel of roughly 79,000, 15% have a hit. Cut-off read from the data, not from the text of the source: active = growth inhibition above about 70%; inactive = the rest.

Tests used:
[1] = NCI Yeast Anticancer Drug Screen. Data for the rad50 strain (AID 155);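 note: 0% = growth of vehicle-only cultures of the same strain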; conditions: S. cerevisiae rad50 strain growth inhibition; at 50.0 µM; hits give high values
Procedure, shortened: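 Compounds were tested on a yeast strain with an engineered DNA damage repair alteration; the reported value is growth inhibition normalised to vehicle treatment.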

[2] = NCI Yeast Anticancer Drug Screen. Data for the mec2-1 strain (AID 157); conditions: S. cerevisiae mec2-1 strain, at 50.0 µM, hits give high values
Procedure, shortened: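 Using mec2-1 yeast: add compound, measure growth, express inhibition versus vehicle-treated cultures.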

[3] = NCI Yeast Anticancer Drug Screen. Data for the sgs1 mgt1 strain (AID 161);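 note: 0% = growth of cultures given vehicle only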; conditions: S. cerevisiae sgs1 mgt1 strain, at 50.0 µM, hits give high values
Procedure, shortened: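 Yeast cells carrying a defined DNA-repair defect were exposed to test compounds. Growth inhibition was measured relative to vehicle-treated controls.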

[4] = NCI Yeast Anticancer Drug Screen. Data for the cln2 rad14 strain (AID 165);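 note: 0% = growth equal to vehicle treated cultures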; conditions: S. cerevisiae cln2 rad14 strain, at 50.0 µM, hits give high values
Procedure, shortened: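 Yeast strain cln2 rad14, bearing defects in cell cycle control and DNA repair, serves as the test system; values reflect growth inhibition compared with vehicle.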

[5] = NCI Yeast Anticancer Drug Screen. Data for the bub3 strain (AID 167); conditions: S. cerevisiae bub3 mutant strain, at 50.0 µM, hits give high values
Procedure, shortened: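 Growth of a checkpoint-deficient yeast mutant is measured after compound exposure. Values represent inhibition relative to vehicle.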

[6] = NCI Yeast Anticancer Drug Screen. Data for the mlh1 rad18 strain (AID 175); conditions: S. cerevisiae mlh1 rad18 strain growth inhibition; at 50.0 µM; hits give high values
Procedure, shortened: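 Steps: expose repair-defective yeast to compound; measure growth; express inhibition against vehicle-treated controls.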

Measured: growth inhibition

Cc1ccc(/C=N/NC(=O)c2ccc(C)cc2)cc1
inactive: [1] -14.9% | [2] -10.2% | [3] -4.5% | [4] -13.7% | [5] -16.2% | [6] -11.9%

CCOC(=O)CCC(C)(C#N)c1ccccc1 (stereo unspecified)
inactive: [1] -2.35% | [2] 0.65% | [3] 2.5% | [4] -9.1% | [5] 5.75% | [6] -0.05%

C#CCN(C)C(C)=O
inactive: [1] 25.3% | [2] -3.3% | [3] 5.1% | [4] 10.8% | [5] 6.45% | [6] 13.6%

CCO/C([O-])=C(\C=N\S(=O)(=O)c1ccc(C)cc1)[n+]1ccccc1
inactive: [1] 8.8% | [2] 13.8% | [3] 5.1% | [4] -20.2% | [5] -3.85% | [6] 2.65%

O=C1C(=O)N(c2ccccc2Cl)C(=O)N1Cc1ccccc1
inactive: [1] 10.7% | [2] 8.45% | [3] 0.95% | [4] 13.8% | [5] 2.75% | [6] 2.1%

c1cnn([B-]2(n3cccn3)n3ccc[n+]3[B-](n3cccn3)(n3cccn3)n3ccc[n+]32)c1
inactive: [1] 0.85% | [2] -11.6% | [3] 9.2% | [4] -8.85% | [5] 14.1% | [6] -4.05%

CCOC(Nc1ccccc1[N+](=O)[O-])C(=O)c1ccccc1 (stereo unspecified)
inactive: [1] 21.4% | [2] 8.05% | [3] 1.35% | [4] 28.7% | [5] 24.4% | [6] 12.7%

NC(=O)C1(C(N)=O)CC1
inactive: [1] 11.4% | [2] 4.55% | [3] -14.5% | [4] -0.05% | [5] -3.75% | [6] 5.1%

CC1(C)CCCc2c(-c3ccccc3)cc3c4[nH]c5ccccc5c4cc[n+]3c21
inactive: [1] 23.6% | [2] -5.4% | [3] 11.1% | [4] 3.65% | [5] -2.5% | [6] 7%

c1ccc(-n2nnc3c2CCCC3)cc1
inactive: [1] -3.2% | [2] -1.6% | [3] -6.1% | [4] -23.8% | [5] -25.6% | [6] -1.65%

CCCCOC(=O)/C=C/c1ccc(OC(C)C)cc1
inactive: [1] 3.95% | [2] -9% | [3] -9.4% | [4] -48.1% | [5] 19.9% | [6] -10.4%

O=c1[nH]c(=O)c2ncn(-c3ccc(Cl)cc3)c2[nH]1
inactive: [1] -7.35% | [2] -20.9% | [3] 7.1% | [4] -37.5% | [5] -24.4% | [6] -8.3%

CCCOC1CC(C)C(O)C(C)C1 (stereo unspecified)
inactive: [1] 24.6% | [2] -4.15% | [3] 3.35% | [4] -10.8% | [5] -1.35% | [6] 15.5%

N[C@H](CCC(=O)NCP(=O)(O)O)C(=O)O
inactive: [1] -43.7% | [2] -42.6% | [3] -44.7% | [4] -7.1% | [5] -10.8% | [6] -41.1%

O=[N+]([O-])c1cccc(N=Cc2ccc(Cl)cc2)c1
inactive: [1] -29.9% | [2] -17.8% | [3] -62.5% | [4] -0.7% | [5] -0.05% | [6] -11.1%

COc1ccc([Se][Se]c2ccc(OC)cc2NC(C)=O)c(NC(C)=O)c1
inactive: [1] 19.8% | [2] -6.8% | [3] 18.1% | [4] 16.1% | [5] 27.9% | [6] 7.15%

COc1cccc(NC(=O)CC(=O)N2N=C(N(CCC#N)c3ccc(Cl)cc3)CC2c2ccccc2)c1 (stereo unspecified)
inactive: [1] 19.1% | [2] -4.2% | [3] 19.1% | [4] 8.9% | [5] -0.15% | [6] -0.75%

CSC(=S)/C(=C/Nc1ccccn1)c1ccccc1
inactive: [1] 39.5% | [2] 14.5% | [3] -8.6% | [4] 15.2% | [5] 37.8% | [6] 14.9%

CN(C)Cc1ccccc1COC(=O)/C=C/c1ccccc1
inactive: [1] 11.3% | [2] 7.5% | [3] 8.8% | [4] 10.1% | [5] 7.4% | [6] 8.95%

Cc1cc([N+](=O)[O-])ccc1N=NC(=O)NNc1ccc([N+](=O)[O-])cc1C
inactive: [1] -0.45% | [2] 5.1% | [3] 8.35% | [4] -33.1% | [5] 4.15% | [6] 23.2%

O=c1c(N2CCOCC2)c(N2CCOCC2)c1=O
inactive: [1] -21.6% | [2] -22.9% | [3] 0.25% | [4] 15.4% | [5] -24.4% | [6] -1.1%
